From PubChem BioAssay (EPA / NIEHS) come the findings set out here.

Each structure is given as a SMILES string. Where a structure was tested more than once in an assay, its records may differ in their call. Activity calls are given as the source filed them. Rule for the calls: active = hit-call score of the fitted dose curve at least 0.9, where 1 is the maximum; inactive = score below 0.9.

Read-out in the test: Plasminogen activator inhibitor-1 (PAI1), SERPINE1 (gene 5054)
In words: BSK_hDFCGF_PAI1: BioMAP Diversity Plus: hDFCGF Assay for Plasminogen activator inhibitor-1 (PAI1) Biomarker Activity (AID 2283066). The note with it: primary human foreskin fibroblasts; actives raise or lower the signal. How it is done: BSK_hDFCGF is a cell-based, multiplexed-readout assay that uses foreskin fibroblast, a human skin primary cell, with measurements taken at 24 hours after chemical dosing in a 96-well plate.BSK_hDFCGF_PAI1 is an assay component measured in the BSK_hDFCGF assay. It measures PAI-1 antibody related to regulation of gene expression using ELISA technology.Data from the assay component BSK_hDFCGF_PAI1 was analyzed into 1 assay endpoint. This assay endpoint, BSK_hDFCGF_PAI1, was analyzed with bidirectional fitting relative to DMSO as the negative control and baseline of activity. Using a type of binding reporter, gain or loss-of-signal activity can be used to understand changes in the signaling as they relate to the gene SERPINE1. Furthermore, this assay endpoint can be referred to as a primary readout, because this assay has produced multiple assay endpoints where this one serves a signaling function. To generalize the intended target to other relatable targets, this assay endpoint is annotated to the cytokine intended target family, where the subfamily is plasmogen activator inhibitor.
The levels of cell surface (or secreted, indicated by the prefix "s") biomarker endpoints were measured by ELISA. Overt cytotoxicity to cells in confluent adherent cultures (all systems other than the BT system) was assessed by measuring total protein levels using sulforhodamine B (SRB) staining in parallel cultures at the time of biomarker measurements, indicated as SRB endpoints. For proliferation assays for adherent cell types, individual cell types are cultured at sub-confluence and relative cell numbers quantified by SRB staining at time points optimized for each system (48 h: 3C and CASM3C systems; 72 h: BT and HDF3CGF systems; 96 h: SAg system). SRB was performed by staining cells with 0.1% SRB after fixation with 10% TCA and reading wells at 560 nm.Viability and proliferation of PBMC (T cells) was quantified by Alamar Blue reduction for the SAg and BT systems. For PBMC viability (referred to as PBMC Cytotoxicity within the assay endpoint names), cells were plated (75,000/well in a 96-well plate) and then chemical samples added for 1 h before addition of activators, SEB and TSST-1 (20 ng/mL final concentration each). Cells were incubated for 90 h. Then, Alamar Blue (20 uL/well) (Invitrogen, Cat DAL1100) was added for 6 h, and the plates were read with a fluorescence microplate reader at 546/580 nm (excitation/emission). For PBMC proliferation, cells were plated and activated as above but incubated for only 16 h prior to addition of Alamar Blue. Plates were read after 6 h.
Regarding `O=C1CCC(N2C(=O)c3ccccc3C2=O)C(=O)N1` (stereo not given), the result was inactive.

What is called AC50 is the midpoint of the concentration-response curve, whichever way the signal moves. As to `CCc1cc(SCc2sc(-c3ccc(C(F)(F)F)cc3)nc2CN2CCN(c3ccc(OC)cc3)CC2)ccc1OCC(=O)O`, the AC50 is 3.17 µM (active).

For `O=C(O)CCN(C1(C(=O)NO)CCCC1)S(=O)(=O)c1ccc(Oc2ccc(F)cc2)cc1`, the result was inactive.

Take `CNS(=O)(=O)c1cc(C(=O)N2CCC(CCN3C4CCC3CC(n3c(C)nc5ccccc53)C4)(c3cccc(F)c3)CC2)c(Cl)cc1F` (stereo not given): the AC50 was 20 µM (active).

Turning to `COC(=O)CC(=O)OC`, the outcome was inactive.

As to `O=C(CCCCCCCCc1cccnc1)N1CCC(C=C(c2ccccc2)c2ccccc2)CC1`, the AC50 is 5.88 µM (active).

Consider `Fc1ccccc1[C@@H](F)COC1CCC(Nc2ncnc3[nH]ncc23)CC1` (stereo not given in full), for which the result was inactive.

`O=C(O)c1cccc(N(Cc2cccnc2)c2ccc(OC(F)F)c(OC(F)F)c2)c1`: the AC50 was 1.26 µM (active).

With `COC(=O)c1ccccc1O`, the outcome was inactive.

Take `O=C1CCCCCN1`: the outcome was inactive.

Consider `C=CC(=C)CCC=C(C)C`, for which the outcome was inactive.

On to `Cc1ccc(S(=O)(=O)O)cc1C`, for which the outcome was inactive.

`CC[C@H](C)C(=O)O[C@H]1C[C@@H](C)C=C2C=C[C@H](C)[C@H](CC[C@@H]3C[C@@H](O)CC(=O)O3)[C@H]21`: the AC50 was 31.9 µM (active).

As to `CCCCC(CC)COC(=O)CCCCCCCCC(=O)OCC(CC)CCCC` (stereo not given), the result was inactive.

`Cc1ccc(N)cc1O`: the result was inactive.

Turning to `CC1(C)C(=O)N(Br)C(=O)N1Br`, the result was inactive.

For `COCCOc1cc2cc(C(=O)NC3CCN(C(C)C)CC3)n(CC(=O)Nc3ccc(Cl)cn3)c2cn1`, the result was inactive.

Take `Nc1ccc(Nc2ccccc2)cc1`: the result was inactive.

As to `O=c1n(CC2CO2)c(=O)n(CC2CO2)c(=O)n1CC1CO1` (stereo not given), the AC50 was 22 µM (active).

Turning to `COCCOCCOCCOC`, the outcome was inactive.

As to `CCCN(C1CCN(C(=O)C2CCNCC2)CC1)[C@@H]1CCc2ccc(OC)cc2C1`, the result was inactive.

Turning to `C[C@](N)(Cc1ccc(O)c(O)c1)C(=O)O`, the result was inactive.

Turning to `CCN(C(=O)c1cc(C)cc(OC[C@H](C)Nc2ccncc2)c1)C(C)C`, the outcome was inactive.

`CC(C)CCCCCCOC(=O)c1ccc(C(=O)OCCCCCCC(C)C)c(C(=O)OCCCCCCC(C)C)c1`: the result was inactive.

Turning to `NC(=O)NO`, the result was inactive.

For the molecule `CN(C)c1ccc(N=NS(=O)(=O)O)cc1`, the outcome was inactive.

In the case of `CC(=O)OC[C@H]1O[C@@](COC(C)=O)(O[C@H]2O[C@H](COC(C)=O)[C@@H](OC(C)=O)[C@H](OC(C)=O)[C@H]2OC(C)=O)[C@@H](OC(C)=O)[C@@H]1OC(C)=O`, the outcome was inactive.

Take `CC(C)CC(C)(O)C#CC(C)(O)CC(C)C` (stereo not given): the outcome was inactive.

Regarding `Cn1cnc([N+](=O)[O-])c1Sc1ncnc2nc[nH]c12`, the AC50 is 11.7 µM (active) and the result was inactive.

Turning to `Nc1cccc(N)c1`, the outcome was inactive.

On to `C1=CCCC=CCCC=CCC1`, for which the outcome was inactive.

Take `CCOCCO`: the result was inactive.

With `C1N2CN3CN1CN(C2)C3`, the result was inactive.

In the case of `CCOC(=O)COc1ccc2c(c1)CC(NCC(O)c1cccc(Cl)c1)CC2` (stereo not given), the AC50 is 31.7 µM (active).

Consider `CCOC(=O)c1ccc(C2CCC(NC[C@H](O)COc3ccc(O)c(NS(C)(=O)=O)c3)CC2)cc1` (stereo not given in full), for which the concentration at half-maximal activity (AC50) is 8.8 µM (active).

Consider `CC(=O)c1ccc2c(c1)[C@H](NC(=O)c1ccc(F)cc1)[C@@H](O)C(C)(C)O2`, for which the result was inactive.

As for `CC(C)=CCC/C(C)=C/CO`, the outcome was inactive.

Turning to `O=C(O)c1cccc(Oc2ccccc2)c1`, the result was inactive.

In the case of `CC(C)=CCCC(C)=CC=O`, the result was inactive.
